Data: PubChem BioAssay AID1159580 (chemical genetic matrix, 2015)
In all, about 5,500 compounds went through this assay and about 2,000 (36%) were called active. Inconclusive results (about 18%) are left out. No stated cut-off is given here; in the data, active means normalized growth mostly below about 0.91 (no sharp cut-off); inconclusive means no clear call, values can overlap the other calls; inactive means mostly above about 0.92. The list shows a part of the results.

Experiment: chemical genetic growth profiling, strain panel (AID 1159580);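 further: tested at 20 µM; growth read once vehicle control cultures reached saturation at 30 °C; 1 = growth at the plate median or of vehicle wells; lower values mean less growth of the strain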
Details: growth OD

Measured: normalized growth

C=C1c2c(Cl)ccc(O)c2C(O)=C2C(=O)[C@]3(O)C(O)=C(C(N)=O)C(=O)[C@@H](N(C)C)[C@@H]3[C@@H](O)[C@H]12
active: S. cerevisiae deletion strains, locus YLR268W, strain sec22, hits give low values 0.866 | S. cerevisiae deletion strains, locus YMR058W, strain fet3, hits give low values 0.841 | S. cerevisiae deletion strains, locus YNL209W, strain ssb2, hits give low values 0.924
inactive: S. cerevisiae deletion strains, locus YJR075W, strain HOC1, hits give low values 0.96 | S. cerevisiae deletion strains, locus YKL009W, strain mrt4, hits give low values 1 | S. cerevisiae deletion strains, locus YKL068W, hits give low values 0.989 | S. cerevisiae deletion strains, locus YKL085W, strain MDH1 (second series), hits give low values 0.971 | S. cerevisiae deletion strains, locus YKL085W, strain MDH1, hits give low values 0.971 | S. cerevisiae deletion strains, locus YKL160W, strain elf1, hits give low values 0.999 | S. cerevisiae deletion strains, locus YKL190W, strain CNB1, hits give low values 0.979 | S. cerevisiae deletion strains, locus YKR001C, strain vps1, hits give low values 0.917 | S. cerevisiae deletion strains, locus YKR026C, strain gcn3, hits give low values 0.983 | S. cerevisiae deletion strains, locus YKR091W, strain srl3, hits give low values 0.973 | S. cerevisiae deletion strains, locus YLL001W, strain dnm1, hits give low values 1.01 | S. cerevisiae deletion strains, locus YLL026W, hits give low values 0.996 | S. cerevisiae deletion strains, locus YLL041C, strain sdh2, hits give low values 0.985 | S. cerevisiae deletion strains, locus YLR027C, strain aat2, hits give low values 1 | S. cerevisiae deletion strains, locus YLR039C, strain RIC1, hits give low values 0.968 | S. cerevisiae deletion strains, locus YLR058C, strain SHM2, hits give low values 0.937 | S. cerevisiae deletion strains, locus YLR102C, strain apc9, hits give low values 0.986 | S. cerevisiae deletion strains, locus YLR113W, strain HOG1, hits give low values 1.01 | S. cerevisiae deletion strains, locus YLR221C, strain rsa3, hits give low values 0.935 | S. cerevisiae deletion strains, locus YLR258W, strain gsy2, hits give low values 0.948 | S. cerevisiae deletion strains, locus YLR262C, strain YPT6 (second series), hits give low values 0.974 | S. cerevisiae deletion strains, locus YLR262C, strain YPT6, hits give low values 0.997 | S. cerevisiae deletion strains, locus YLR320W, strain mms22, hits give low values 0.926 | S. cerevisiae deletion strains, locus YLR330W, strain CHS5, hits give low values 0.981 | S. cerevisiae deletion strains, locus YLR342W, strain FKS1 (second series), hits give low values 0.875 | S. cerevisiae deletion strains, locus YLR342W, strain FKS1, hits give low values 0.965 | S. cerevisiae deletion strains, locus YLR357W, strain rsc2, hits give low values 0.895 | S. cerevisiae deletion strains, locus YLR370C, strain arc18, hits give low values 0.988 | S. cerevisiae deletion strains, locus YLR371W, strain rom2, hits give low values 0.987 | S. cerevisiae deletion strains, locus YLR384C, strain iki3, hits give low values 0.988 | S. cerevisiae deletion strains, locus YLR418C, strain cdc73, hits give low values 0.899 | S. cerevisiae deletion strains, locus YML016C, strain PPZ1, hits give low values 0.968 | S. cerevisiae deletion strains, locus YML032C, strain rad52, hits give low values 0.937 | S. cerevisiae deletion strains, locus YML120C, strain ndi1, hits give low values 0.993 | S. cerevisiae deletion strains, locus YML124C, strain tub3, hits give low values 0.977 | S. cerevisiae deletion strains, locus YMR078C, strain ctf18, hits give low values 0.983 | S. cerevisiae deletion strains, locus YMR125W, strain sto1, hits give low values 0.954 | S. cerevisiae deletion strains, locus YMR129W, hits give low values 0.981 | S. cerevisiae deletion strains, locus YMR205C, strain PFK2, hits give low values 0.998 | S. cerevisiae deletion strains, locus YMR223W, strain ubp8, hits give low values 0.969 | S. cerevisiae deletion strains, locus YMR231W, strain pep5, hits give low values 0.987 | S. cerevisiae deletion strains, locus YMR263W, strain SAP30, hits give low values 0.957 | S. cerevisiae deletion strains, locus YMR307W, strain GAS1, hits give low values 0.887 | S. cerevisiae deletion strains, locus YNL067W, strain RPL9B, hits give low values 0.93 | S. cerevisiae deletion strains, locus YNL071W, strain lat1, hits give low values 0.96 | S. cerevisiae deletion strains, locus YNL128W, strain TEP1, hits give low values 0.936 | S. cerevisiae deletion strains, locus YNL153C, strain GIM3, hits give low values 0.897 | S. cerevisiae deletion strains, locus YNL183C, strain NPR1, hits give low values 0.947 | S. cerevisiae deletion strains, locus YNL233W, strain BNI4, hits give low values 0.919 | S. cerevisiae deletion strains, locus YNL248C, strain rpa49, hits give low values 0.921 | S. cerevisiae deletion strains, locus YNL250W, strain rad50, hits give low values 0.96 | S. cerevisiae deletion strains, locus YNL271C, strain bni1, hits give low values 0.961 | S. cerevisiae deletion strains, locus YNL298W, strain CLA4, hits give low values 1 | S. cerevisiae deletion strains, locus YNL307C, strain MCK1, hits give low values 0.965 | S. cerevisiae deletion strains, locus YNL322C, strain KRE1 (second series), hits give low values 0.958 | S. cerevisiae deletion strains, locus YNL322C, strain KRE1, hits give low values 0.985 | S. cerevisiae deletion strains, locus YNR049C, strain mso1, hits give low values 0.971 | S. cerevisiae deletion strains, locus YNR052C, strain pop2, hits give low values 0.99 | S. cerevisiae deletion strains, locus YOL006C, strain TOP1, hits give low values 0.839 | S. cerevisiae deletion strains, locus YOL012C, strain htz1 0.807 | S. cerevisiae deletion strains, locus YOL147C, strain pex11, hits give low values 0.975 | S. cerevisiae deletion strains, locus YOR001W, strain rrp6, hits give low values 0.997 | S. cerevisiae deletion strains, locus YOR061W, strain CKA2, hits give low values 0.973 | S. cerevisiae deletion strains, locus YOR069W, strain VPS5, hits give low values 0.974 | S. cerevisiae deletion strains, locus YOR070C, strain gyp1, hits give low values 0.951 | S. cerevisiae deletion strains, locus YOR080W, strain dia2, hits give low values 0.988 | S. cerevisiae deletion strains, locus YOR083W, strain WHI5, hits give low values 0.96 | S. cerevisiae deletion strains, locus YOR106W, strain vam3, hits give low values 0.974 | S. cerevisiae deletion strains, locus YOR136W, strain idh2, hits give low values 0.997 | S. cerevisiae deletion strains, locus YOR144C, strain elg1, hits give low values 0.984 | S. cerevisiae deletion strains, locus YOR184W, strain ser1, hits give low values 0.978 | S. cerevisiae deletion strains, locus YOR231W, strain MKK1, hits give low values 0.972 | S. cerevisiae deletion strains, locus YOR265W, strain rbl2, hits give low values 0.974 | S. cerevisiae deletion strains, locus YOR270C, strain vph1, hits give low values 0.97 | S. cerevisiae deletion strains, locus YOR290C, strain snf2, hits give low values 0.916 | S. cerevisiae deletion strains, locus YOR316C, strain cot1, hits give low values 0.992 | S. cerevisiae deletion strains, locus YPL051W, strain arl3, hits give low values 0.973 | S. cerevisiae deletion strains, locus YPL055C, strain LGE1, hits give low values 0.94 | S. cerevisiae deletion strains, locus YPL078C, strain atp4, hits give low values 1.02 | S. cerevisiae deletion strains, locus YPL106C, strain sse1, hits give low values 0.898 | S. cerevisiae deletion strains, locus YPL240C, strain hsp82, hits give low values 1 | S. cerevisiae deletion strains, locus YPL241C, strain CIN2, hits give low values 0.978 | S. cerevisiae deletion strains, locus YPL256C, strain CLN2, hits give low values 1.01 | S. cerevisiae deletion strains, locus YPR119W, strain clb2, hits give low values 0.985 | S. cerevisiae deletion strains, locus YPR141C, strain kar3, hits give low values 0.979 | S. cerevisiae deletion strains, locus YPR163C, strain tif3, hits give low values 0.958 | S. cerevisiae deletion strains, locus YPR167C, strain met16, hits give low values 0.977 | S. cerevisiae deletion strains, strain wtn01, hits give low values 0.934 | S. cerevisiae strains, strain wild type, hits give low values 0.95
